KCNQ2 inh: rat KCNQ2 potassium channel inhibitors, primary screen, cell-based, CHO-K1, FluxOR thallium flux, B-score; 20 min; stronger effect = lower value; B-score at 10 µM; 310,000 compounds, 1.1% hits;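 active = fluorescence ratio B-score at most minus 3 library SDs, with starting brightness B-score within 2 library SDs, cut at about -5.5 in these data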
Target sequence (O88943 whole entry, looked up): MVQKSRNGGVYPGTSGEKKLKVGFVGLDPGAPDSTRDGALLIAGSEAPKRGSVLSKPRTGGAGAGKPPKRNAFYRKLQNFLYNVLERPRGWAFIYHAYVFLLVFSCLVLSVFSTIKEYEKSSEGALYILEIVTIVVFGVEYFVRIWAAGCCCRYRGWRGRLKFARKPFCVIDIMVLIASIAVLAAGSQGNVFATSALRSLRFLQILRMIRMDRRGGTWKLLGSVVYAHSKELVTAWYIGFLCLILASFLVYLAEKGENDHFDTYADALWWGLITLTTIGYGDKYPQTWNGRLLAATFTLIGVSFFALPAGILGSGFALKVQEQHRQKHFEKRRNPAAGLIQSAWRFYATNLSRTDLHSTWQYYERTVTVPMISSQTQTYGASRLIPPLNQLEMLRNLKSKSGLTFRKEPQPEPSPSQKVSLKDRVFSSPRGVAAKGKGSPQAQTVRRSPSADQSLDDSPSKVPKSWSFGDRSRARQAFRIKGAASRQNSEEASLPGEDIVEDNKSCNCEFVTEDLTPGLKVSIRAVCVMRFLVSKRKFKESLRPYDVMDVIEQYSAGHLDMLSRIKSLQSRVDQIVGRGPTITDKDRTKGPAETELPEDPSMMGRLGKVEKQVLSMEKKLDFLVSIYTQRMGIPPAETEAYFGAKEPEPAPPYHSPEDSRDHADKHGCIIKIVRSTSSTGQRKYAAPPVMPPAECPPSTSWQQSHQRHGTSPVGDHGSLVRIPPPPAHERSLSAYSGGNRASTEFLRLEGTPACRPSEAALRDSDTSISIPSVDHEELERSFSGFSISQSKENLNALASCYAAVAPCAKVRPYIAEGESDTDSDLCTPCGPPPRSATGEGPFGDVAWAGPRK
KCNQ2 pot: potentiators of rat KCNQ2 potassium channel. B-score at 10 µM. 310,000 compounds, 0.54% hits. CHO-K1 KCNQ2, FluxOR thallium flux fluorescence; stronger effect = higher value. Potassium voltage-gated channel subfamily KQT member 2 (Rattus norvegicus), O88943. AID 2239, 2010;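 active = fluorescence ratio B-score at least 3 SD of library B-scores, with initial fluorescence B-score within 3 of them, cut at about 5.3 in these data; same plate scores as AID 2156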;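 note: B-score of peak minus minimum over baseline fluorescence ratio after K+ and Tl+ stimulus; positive B-score means potentiation of KCNQ2 with more thallium influx and brighter signal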
The depositor's hits bear a star. Shown are actives, neighbours in structure and some others; about 1.6% of the full set was active somewhere.

How did CN(C)S(=O)(=O)c1cccc(NC(=O)c2ccc(COc3ccccc3)cc2)c1 do in these assays?
KCNQ2 inh: -5.8*; KCNQ2 pot: -5.8

Results for COc1ccc(NC(=S)NCCc2ccccc2)c(C)c1 ?
KCNQ2 inh: inactive

Results for O=C(CN1C(=O)NC2(CCCC2)C1=O)Nc1nc2ccccc2[nH]1 ?
KCNQ2 inh: inactive

Results for Cc1ccc(N2CC(C(=O)NC3CCC(C)CC3)CC2=O)cc1 (stereo not drawn) ?
KCNQ2 inh: inactive

What do the screens show for `Cc1ccccc1C(=O)NNC(=S)NC(=O)c1ccccc1`?
KCNQ2 inh: inactive; KCNQ2 pot: 5.3*

How did Nc1ccccc1C(=O)NNc1ncc(C(F)(F)F)cc1Cl do in these assays?
KCNQ2 inh: inactive

Results for N#C/C(=C\c1cc(Cl)cc(Cl)c1O)C(=O)NC1CCCCC1 ?
KCNQ2 inh: -5.7*; KCNQ2 pot: -5.7

What do the screens show for `Cc1[nH]n(-c2ccccc2)c(=O)c1CCO`?
KCNQ2 inh: inactive; KCNQ2 pot: 0.23

Results for CCc1ccc(/C=N/NC(=O)c2nnn(-c3nonc3N)c2C(C)C)cc1 ?
KCNQ2 inh: inactive

How did CC(=O)N[C@@H](Cc1c[nH]c2ccccc12)C(=O)NCc1ccccc1 do in these assays?
KCNQ2 inh: inactive

Results for CNC(=O)COC(=O)c1cc(-c2ccco2)nc2ccccc12 ?
KCNQ2 inh: inactive

Results for CCOc1ccccc1C(=O)Nc1ccc(S(=O)(=O)Nc2nccc(C)n2)cc1 ?
KCNQ2 inh: inactive

How did CCSc1nc2c(cnn2-c2ccccc2)c(=O)n1N do in these assays?
KCNQ2 inh: inactive; KCNQ2 pot: 2

How did O=C(CCc1ccccc1)N/N=C/c1cccc([N+](=O)[O-])c1 do in these assays?
KCNQ2 inh: inactive; KCNQ2 pot: 2.2

Results for O=C(NCCCN=C1NS(=O)(=O)c2ccccc21)c1ccc(Cl)cc1 ?
KCNQ2 inh: inactive; KCNQ2 pot: 0.41

What do the screens show for `CCCc1cc(=O)oc2cc(OCc3ccc(C(=O)O)cc3)ccc12`?
KCNQ2 inh: inactive; KCNQ2 pot: 1.6

Results for COc1ccc(C(=O)Nn2c(SCC(=O)c3ccccc3)nc3ccccc3c2=O)cc1 ?
KCNQ2 inh: inactive

How did CCOC(=O)C(Cc1ccccc1)(Cc1ccccc1)C(C)=O do in these assays?
KCNQ2 inh: -6.4*; KCNQ2 pot: -6.4

Results for CCOc1ccc(C(C)NC(=O)c2cccs2)cc1OCC (stereo not drawn) ?
KCNQ2 inh: inactive; KCNQ2 pot: 0.05

How did c1cc2c(cc1-c1csc(NNC3=NCCCCC3)n1)OCCO2 do in these assays?
KCNQ2 inh: inactive

Results for Cc1ccc(C(=O)NCCc2nnc3ccc(N4CCCC4)nn23)cc1 ?
KCNQ2 inh: inactive

What do the screens show for `Cc1cc(S(=O)(=O)c2ccc([N+](=O)[O-])cn2)ccc1Br`?
KCNQ2 inh: inactive

How did COc1ccc(CNC(=O)CSc2nc3ccccc3n2C(C)=O)cc1 do in these assays?
KCNQ2 inh: inactive; KCNQ2 pot: 3.1

Results for COc1ccc(CNCc2cccc(Cl)c2)cc1 ?
KCNQ2 inh: inactive; KCNQ2 pot: 0.35

Results for COc1ccc(OCCCC(=O)Nc2cc(Cl)ccc2-n2cncn2)cc1 ?
KCNQ2 inh: inactive; KCNQ2 pot: 0.01

Results for C[C@@H](C(=O)NCCc1ccc(F)cc1)N1C(=O)N2CCc3c([nH]c4ccccc34)[C@@]2(C)C1=O ?
KCNQ2 inh: -6.3*; KCNQ2 pot: -6.3

Results for COc1cccc2c1cc1c(=O)n(CC(=O)N3CCCCCC3)nc(C)n12 ?
KCNQ2 inh: -5.7*; KCNQ2 pot: -5.7

What do the screens show for `O=C(CN(Cc1ccccc1F)S(=O)(=O)c1ccc(Cl)cc1)NCCC1=CCCCC1`?
KCNQ2 inh: inactive

Results for CCC1CCCCN1CCCNC(=O)Cn1nc(C)n2nc(-c3ccccc3)cc2c1=O (stereo not drawn) ?
KCNQ2 inh: inactive; KCNQ2 pot: 1.5

Results for CCOC(=O)CC1C(=O)NCCN1c1nc2ccc(C)cn2c(=O)c1/C=C1\SC(=S)N(C(C)CC)C1=O (stereo not drawn) ?
KCNQ2 inh: -7.7*; KCNQ2 pot: -7.7

How did C=CCNC(=O)N1CCC(c2nc3ccccc3s2)CC1 do in these assays?
KCNQ2 inh: inactive

Results for CCn1cc(/C=C(\NC(=O)c2ccc(OC)cc2)C(=O)N2CCOCC2)c2ccccc21 ?
KCNQ2 inh: inactive

Results for COC(=O)C1C2CCC(C2)C1C(=O)OCC(=O)c1ccccc1 (stereo not drawn) ?
KCNQ2 inh: inactive

How did COc1ccc(OC)c(NC(=O)C2CCCC2)c1 do in these assays?
KCNQ2 inh: inactive; KCNQ2 pot: 2.4

Results for Cc1cc(C)n(CCOC(=O)c2sc3ccccc3c2Cl)n1 ?
KCNQ2 inh: -10*; KCNQ2 pot: -10

How did COc1cc(C2=NOC(C(=O)N3CCCCCC3)C2)cc(OC)c1OC (stereo not drawn) do in these assays?
KCNQ2 inh: -6.6*; KCNQ2 pot: -6.6

How did O=C(O)CCc1cc(I)c(Oc2ccc(O)c(I)c2)c(I)c1 do in these assays?
KCNQ2 inh: inactive; KCNQ2 pot: 32*

How did Cc1nc(SCC(=O)NCc2ccco2)c2c(C)c(C)sc2n1 do in these assays?
KCNQ2 inh: inactive

How did O=C(Cc1ccccc1)NC1CCSc2ccccc21 (stereo not drawn) do in these assays?
KCNQ2 inh: -5.8*; KCNQ2 pot: -5.8

What do the screens show for `CCOc1ccc2nc(N3C(=O)/C(=C/c4ccccc4)NC3=S)sc2c1`?
KCNQ2 inh: inactive; KCNQ2 pot: 20*

What do the screens show for `Cn1nc([N+](=O)[O-])c(C(C#N)c2ccccn2)c(Cl)c1=O` (stereo not drawn)?
KCNQ2 inh: -5.8*; KCNQ2 pot: -5.8

Results for FC(F)(F)c1cccc(Oc2nc(-c3ccccc3)nnc2C(F)(F)F)c1 ?
KCNQ2 inh: inactive

What do the screens show for `CCN(CC)C(=O)/C(=C/c1ccc2c(c1)OCO2)NC(=O)c1ccc(Br)cc1`?
KCNQ2 inh: -5.9*; KCNQ2 pot: -5.9

What do the screens show for `Cc1cc(C)cc(C(=O)NC(CC(N)=O)c2ccc(N3CCN(C)CC3)c([N+](=O)[O-])c2)c1` (stereo not drawn)?
KCNQ2 inh: inactive; KCNQ2 pot: 0.25

How did Cc1ccc(-c2nc3ccccc3c(C(=O)NCc3cccs3)c2C)cc1 do in these assays?
KCNQ2 inh: -6.6*; KCNQ2 pot: -6.6

How did Cc1ccccc1Nc1nc(N)nc(COC(=O)CC2CC3CCC2C3)n1 (stereo not drawn) do in these assays?
KCNQ2 inh: inactive; KCNQ2 pot: 20*

Results for Cc1ccccc1Nc1nc(N)nc(CSc2n[nH]c(N)n2)n1 ?
KCNQ2 inh: inactive; KCNQ2 pot: 0.18

What do the screens show for `COc1ccc(C2=Nc3ccc(Br)cc3C(c3ccccc3)N2CC(=O)NN)cc1` (stereo not drawn)?
KCNQ2 inh: inactive; KCNQ2 pot: 7.8*

Results for CN1c2ccccc2C(C)(C)C12C=Cc1cc(O)ccc1O2 (stereo not drawn) ?
KCNQ2 inh: -7.1*; KCNQ2 pot: -7.1

Source: PubChem BioAssay
